Test [1] can be described thus: P-glycoprotein substrates identified in KB-3-1 adenocarcinoma cell line, qHTS therapeutic library screen (AID 1346986). Further: nearly all actives have a fitted effect of over 60% in size. The gist of the method:
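Resistance attributable to P-gp was assessed by comparing AC50 in KB-8-5-11 with parental KB-3-1 and by tariquidar reversal. Cells were exposed 72 h and viability read by CellTiter-Glo.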
For orientation: In qHTS, concentration-response curves come from the screen itself.

Test [2] is described as follows: qHTS assay to identify small molecule inhibitors of chordoma cells - UCH-2 (AID 1259356). Further: potency means the concentration at half of the fitted maximal effect.
Test [3] can be described thus: P-glycoprotein substrates identified in KB-8-5-11 adenocarcinoma cell line, qHTS therapeutic library screen (AID 1346987). Further: nearly all actives have a fitted effect of over 65% in size. Further: potency means the concentration at half of the fitted maximal effect. Put shortly: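 KB-8-5-11, a colchicine-selected P-gp-overexpressing KB-3-1 subline, was grown without colchicine for the assay. Cells were seeded at 500 cells/well, dosed in concentration-response and incubated 72 h at 37 degree C, 5% CO2. Viability was read by CellTiter-Glo luminescence.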

The structures appear in SMILES notation. Results filed as inconclusive are left out. Calls of active or inactive are those of the source. The call rests on the fitted dose curve; in most records, active means well fitted curve in the direction sought with a large enough effect; inconclusive means small, poorly fitted or top-dose-only effect, or another doubt; inactive means no such curve, though single readings can be large; an effect the other way counts as inactive or inconclusive.

Take `O=C1C[C@@H]2OCC=C3CN4CC[C@]56c7ccccc7N1[C@H]5[C@H]2[C@H]3C[C@H]46`: in test [1], the Potency result was “inactive”.

For the compound `CNC(=O)OCC[N+](C)(C)C`, the Potency result in test [2] and in test [3] was “inactive” throughout.

For `O=C1CCCCC1CN1CCCCC1` (centres undefined), the Potency result in test [2] and in test [3] was “inactive” throughout.

On to `CCC(=O)O[C@]1(c2ccccc2)CCN(C)C[C@H]1C`, for which the Potency entry in test [2] and in test [3] was “inactive” in each case.

In the case of `OC[C@@H](O)[C@H]1O[C@@H]2O[C@@H](C(Cl)(Cl)Cl)O[C@@H]2[C@H]1O`, the Potency entry in test [2] and in test [3] was “inactive” each time.

As for `O=C(CS(=O)C(c1ccccc1)c1ccccc1)NO` (centres undefined), the Potency entry in test [2] and in test [3] was “inactive” in each case.

For `O=[N+]([O-])c1ccccc1`, the Potency entry in test [2] and in test [3] was “inactive” each time.

Consider `CCNC(C)Cc1cccc(C(F)(F)F)c1` (centres undefined), for which the Potency result in test [2] and in test [3] was “inactive” throughout.

As for `C[C@]12CCC(=O)C=C1C=C[C@@H]1[C@@H]2CC[C@@]2(C)[C@H]1CC[C@@]2(O)CCC(=O)O`, the Potency entry in test [2] and in test [3] was “inactive” each time.

In the case of `CO[C@H]1[C@@H](O)C[C@H](O[C@H]2[C@@H](O)C[C@H](O[C@H]3[C@@H](O)C[C@H](O[C@H]4CC[C@@]5(C)[C@H](CC[C@@H]6[C@@H]5C[C@@H](O)[C@]5(C)[C@@H](C7=CC(=O)OC7)CC[C@]65O)C4)O[C@@H]3C)O[C@@H]2C)O[C@@H]1C`, the Potency in test [2] was 0.058 µM (active); in test [3], 0.259 µM (active).

Turning to `CCOP(=O)(OCC)O/C(=C/Cl)c1ccc(Cl)cc1Cl`, in test [2], the Potency result was “inactive”. In test [3], the Potency is 10.3 µM (active).

Turning to `C#CC(C)(O)CC` (centres undefined), the Potency entry in test [2] and in test [3] was “inactive” each time.

As for `[2H]C([2H])([2H])[C@H](N)Cc1ccccc1`, the Potency result in test [2] and in test [3] was “inactive” in each case.

Take `CCC1(CC)C(=O)NC(=O)N(C)C1=O`: the Potency entry in test [2] and in test [3] was “inactive” in each case.

Regarding `CC(=O)O[C@H]1CC[C@@]2(C)C(=CC[C@@H]3[C@@H]2CC[C@]2(C)C(=O)CC[C@@H]32)C1`, the Potency result in test [2] and in test [3] was “inactive” each time.

As to `CCC1(c2ccccc2)C(=O)NC(=O)NC1=O`, the Potency entry in test [2] and in test [3] was “inactive” throughout.

As to `CCC(C)(S(=O)(=O)CC)S(=O)(=O)CC`, the Potency result in test [2] and in test [3] was “inactive” each time.

Consider `CCCC(=O)OC(C(Cl)(Cl)Cl)P(=O)(OC)OC` (centres undefined), for which the Potency result in test [2] and in test [3] was “inactive” in each case.

In the case of `C[N+]1([O-])[C@@H]2CC[C@H]1CC(OC(=O)C(CO)c1ccccc1)C2` (some centres undefined), the Potency entry in test [2] and in test [3] was “inactive” each time.

Consider `C[C@H]1CC[C@]2(NC1)O[C@H]1C[C@H]3[C@@H]4CC[C@H]5C[C@@H](O[C@@H]6O[C@H](CO)[C@H](O[C@@H]7O[C@H](CO)[C@@H](O)[C@H](O[C@@H]8OC[C@@H](O)[C@H](O)[C@H]8O)[C@H]7O[C@@H]7O[C@H](CO)[C@@H](O)[C@H](O)[C@H]7O)[C@H](O)[C@H]6O)CC[C@]5(C)[C@H]4CC[C@]3(C)[C@H]1[C@@H]2C`, for which the Potency in test [2] is 2.06 µM (active); in test [3], 20.6 µM (active).

As to `C[C@]12CCC(=O)C[C@@H]1CC[C@@H]1[C@@H]2CC[C@]2(C)[C@@H](O)CC[C@@H]12`, in test [2], the Potency entry was “inactive”. Also, in test [3], the Potency was 8.2 µM (active).

Take `N#CC1(N2CCCCC2)CCCCC1`: the Potency result in test [2] and in test [3] was “inactive” in each case.

For the compound `c1cc2c(c(NC3=NCCN3)c1)CCCC2`, the Potency entry in test [2] and in test [3] was “inactive” throughout.

With `CC(C)Nc1ccc(Nc2ccccc2)cc1`, the Potency result in test [2] was “inactive”. Besides, the Potency in test [3] was 20.6 µM (active).

On to `C=CCN1CC[C@]23c4c5ccc(O)c4O[C@H]2[C@@H](O)C=C[C@H]3[C@H]1C5`, for which the Potency result in test [2] and in test [3] was “inactive” throughout.

`CCC1(c2ccccc2)C(=O)NC(=O)N(C)C1=O` (centres undefined): the Potency result in test [2] and in test [3] was “inactive” each time.

Regarding `CNC(C)C(O)c1ccc(O)cc1` (centres undefined), the Potency result in test [2] and in test [3] was “inactive” in each case.

Consider `CC1(C)S[C@@H]2[C@H](N)C(=O)N2[C@H]1C(=O)O`, for which the Potency result in test [2] and in test [3] was “inactive” each time.

Consider `ClC(Cl)(Cl)Cl`, for which the Potency result in test [2] and in test [3] was “inactive” throughout.

`O=C/C=C/c1ccccc1`: the Potency result in test [2] and in test [3] was “inactive” in each case.

Turning to `C[C@@H]([C@H](O)c1ccccc1)N(C)C`, the Potency entry in test [2] and in test [3] was “inactive” throughout.

Turning to `CCCCNCC(O)c1ccc(O)cc1` (centres undefined), the Potency entry in test [2] and in test [3] was “inactive” in each case.

With `OC[C@@H](O)[C@H]1O[C@@H]2O[C@H](C(Cl)(Cl)Cl)O[C@@H]2[C@H]1O`, the Potency result in test [2] and in test [3] was “inactive” throughout.

On to `CCCC(C)(COC(N)=O)COC(=O)NC1CC1` (centres undefined), for which the Potency entry in test [2] and in test [3] was “inactive” in each case.

Regarding `CN1[C@H]2CC[C@@H]1[C@@H](C(=O)O)[C@@H](OC(=O)c1ccccc1)C2`, the Potency result in test [2] and in test [3] was “inactive” each time.

For the compound `CC(=O)Oc1ccc2c3c1O[C@H]1[C@@H](OC(C)=O)C=C[C@H]4[C@@H](C2)N(C)CC[C@@]341`, the Potency entry in test [2] and in test [3] was “inactive” each time.

For the compound `O=[N+]([O-])C(Br)(CO)CO`, the Potency entry in test [2] and in test [3] was “inactive” each time.

`Clc1ccc(C2(Cn3cncn3)OCCO2)c(Cl)c1`: the Potency result in test [2] and in test [3] was “inactive” each time.

With `O=C(OCCN1CCCCC1)C(O)(c1ccccc1)c1ccccc1`, the Potency result in test [2] and in test [3] was “inactive” in each case.

For the compound `O=Cc1ccco1`, the Potency entry in test [2] and in test [3] was “inactive” throughout.

Source of the values: PubChem BioAssay (NCATS).
